Laboratory results as given in PubChem BioAssay AID504332 (National Center for Advancing Translational Sciences (NCATS), 2011).
Screen size: about 350,000 compounds; about 31,000 (8.9%) were called active. Where a call stands in place of a potency, no number is given. Not shown: some 15% with an inconclusive outcome. The full list was thinned out, with actives kept by preference. A number with no mark means an inactive call. Calls follow the shape of the dose curve; as a rule, active = well fitted inhibition curve with a large enough effect; inconclusive = small, poorly fitted or top-dose-only effect; inactive = no such curve, though single readings can be large or run the other way.

These compounds were tested against Histone-lysine N-methyltransferase EHMT2 (Homo sapiens) (UniProt Q96KQ7) (assay: qHTS Assay for Inhibitors of Histone Lysine Methyltransferase G9a). Conditions: G9a H3K9 monomethylation, AlphaScreen, 2 h; series mostly up to 59 µM.
Outline: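 AlphaScreen detection with an anti-monomethyl H3K9 antibody quantified product after a 2 h room-temperature reaction containing 500 nM biotinylated H3K9 peptide, 20 µM SAM and 20 nM enzyme, which had been preincubated 15 min with compound.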
Also: nearly all actives have a fitted effect of over 75% in size.
Potency is read from the fitted curve at half-maximal effect.

Chain of Histone-lysine N-methyltransferase EHMT2 (Homo sapiens) (Q96KQ7 913-1193 limits assumed): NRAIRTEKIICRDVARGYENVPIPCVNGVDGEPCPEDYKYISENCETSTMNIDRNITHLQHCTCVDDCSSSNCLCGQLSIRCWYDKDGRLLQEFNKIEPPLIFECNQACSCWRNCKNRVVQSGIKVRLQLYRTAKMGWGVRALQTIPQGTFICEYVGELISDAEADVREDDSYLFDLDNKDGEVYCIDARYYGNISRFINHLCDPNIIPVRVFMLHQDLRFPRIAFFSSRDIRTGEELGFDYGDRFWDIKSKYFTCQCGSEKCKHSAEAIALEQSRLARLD

Structure (SMILES) | Potency | activity, negative = inhibition
COCCCNC(=O)/C(C#N)=C/c1c(N2CCCCCC2)nc2ccccn2c1=O | – | 7.66% [at 2.33 µM]
Cc1ccc(NC(=S)NC2CCCC2)cc1 | – | 23.8% [at 0.501 µM]
Cc1oc2ncnc(N3CCOCC3)c2c1C(=O)NCCc1ccccc1 | inactive | –
CN1C=CC=C/C1=C1\SC(=S)N(Cc2ccccc2)C1=O | 20 µM (active) | –
CCCCn1c(N)c(N(CC)C(=O)/C=C/c2ccco2)c(=O)[nH]c1=O | inactive | –
C=CCn1c(SCC(=O)NC(=O)Cc2ccccc2)nc2ccccc2c1=O | – | 24.2% [at 12.7 µM]
Cc1ccc(SCC(=O)Nc2ccc3oc(-c4ccccc4F)nc3c2)cc1 | inactive | –
Cc1csc(NC(=O)C2=COCCO2)n1 | inactive | –
COc1ccccc1NC(=O)C(C)OC(=O)c1ccc(-n2cnnn2)cc1 (configuration not stated) | inactive | –
O=C(Nc1cc2c3c(c1)C1CCCC1CN3CC1CCCC21)c1ccc([N+](=O)[O-])cc1 (configuration not stated) | 10 µM (active) | –
COc1cccc(OC)c1C(=O)Nc1nnc(C(C)C)s1 | inactive | –
Cc1ccc(C)c(NC(=O)C2CCCN(S(=O)(=O)c3cn(C)cn3)C2)c1 (configuration not stated) | inactive | –
CSc1ccc(/C=N/N2CCN(Cc3ccccc3Cl)CC2)cc1 | 14.1 µM (active) | –
CCc1ccc(NC(=O)COC(=O)c2cccs2)cc1 | inactive | –
COc1ccc2[nH]c3ccc(OC)cc3c2c1 | 50.1 µM (active) | –
COCCn1c(SCC(=O)c2cc(C)ccc2C)nc2cc(C(=O)NC3CCCC3)ccc2c1=O | inactive | –
CC(C)(C)OC(=O)N1CCC(c2c(C(=O)NCCc3ccsc3)cnn2-c2ccc(F)cc2F)CC1 | inactive | –
COc1ccc2c(c1)c(=O)c(C(=O)c1ccccc1)cn2CC(=O)Nc1ccc2c(c1)OCCO2 | inactive | –
COc1ccc(NC(=O)Cn2c(=O)n(Cc3ccc(C(=O)NCc4ccccc4Cl)cc3)c(=O)c3ccccc32)cc1 | inactive | –
CCn1c(CN2CCC(C)CC2)nc2cc(NC(=O)c3ccccc3[N+](=O)[O-])ccc21 | inactive | –
O=C(CN1C(=O)NC2(CCOc3ccccc32)C1=O)NCc1ccc(F)cc1 (configuration not stated) | – | 28.5% [at 12.7 µM]
Cc1ccc(S(=O)(=O)CCC(=O)OCC(=O)N(C)C2CCS(=O)(=O)C2)cc1 (configuration not stated) | – | 0.624% [at 102 µM]
Cc1cc(C(C)(C)C)cc(S(=O)(=O)Nc2ccc(C(=O)O)cc2)c1C | inactive | –
Cc1sc2nc(CSCC(=O)NC3CCCCC3)[nH]c(=O)c2c1C | – | -8.21% [at 0.501 µM]
Cc1ccccc1C(=O)NCc1nc(-c2ccc(Cl)cc2)no1 | inactive | –

Structure (SMILES) | Potency | activity, negative = inhibition
O=C1NC(c2ccccc2)Oc2ccccc21 (configuration not stated) | inactive | –
CCN(c1ccccc1)S(=O)(=O)c1cccc(C(=O)O)c1 | 79.4 µM (active) | –
CCOc1cc(C(=O)Nc2nnc3n2CCS3)cc(OCC)c1OCC | inactive | –
CS(=O)(=O)Nc1ccccc1C(=O)OCC(=O)NC1CC1 | – | 15.6% [at 12.7 µM]
COC(=O)c1ccc(C(=O)OC)c(NC(=S)N2CCN(c3cc(Cl)ccc3C)CC2)c1 | inactive | –
COc1ccc2cc(C(=O)NCC3CCCO3)[nH]c2c1 (configuration not stated) | – | 20.9% [at 102 µM]
Cc1ccc(N=C2SCCCN2C(=O)c2cccc(N3C(=O)CCC3=O)c2)cc1Cl | – | 10.1% [at 0.501 µM]
S=c1[nH]nc2c3c4c(sc3ncn12)CCCC4 | 1.12 µM (active) | –
CSc1ncccc1C(=O)Nc1ccc(C)cn1 | inactive | –
O=[N+]([O-])c1ccc(N/N=C2/CCCCC2c2ccccn2)c([N+](=O)[O-])c1 (configuration not stated) | 10 µM (active) | –
CC(=O)Nc1ccc(NC(=O)c2sc3nc4c(c(-c5ccc(C)cc5)c3c2N)CCC4)cc1 | inactive | –
COc1ccc(CNS(=O)(=O)c2cc3c4c(c2)CCN4C(=O)CC3)cc1 | inactive | –
CS(=O)(=O)N1CCN=C1SCc1ccc(F)cc1 | inactive | –
CCN(CC)CCN(C(=O)c1ccc(N2C(=O)CCC2=O)cc1)c1nc2cc3c(cc2s1)OCO3 | 35.5 µM (active) | –
Cc1ccc(OC(=O)c2cncc(Br)c2)c(C)c1 | inactive | –
Cc1cccc(Cn2c(CN3CCC(C(=O)NCc4ccccc4Cl)CC3)cc3ccccc32)c1 | inactive | –
COc1cc(C(=S)NC2CCCCC2)ccc1O | 35.5 µM (active) | –
Cc1ccc2c(c1)N(CC(=O)NCCc1ccc(Cl)cc1)C(=O)c1cccnc1O2 | inactive | –
COc1ccc([N+](=O)[O-])cc1C1NN=C(c2cccc3ccccc23)S1 (configuration not stated) | 28.2 µM (active) | –
COc1ccc2oc(C(=O)N(CC(C)C)C3CCS(=O)(=O)C3)c(C)c2c1 (configuration not stated) | – | 7.64% [at 0.501 µM]
CCOC(=O)c1cc2c(=O)n3ccccc3nc2n(CC2CCCO2)c1=NC(=O)c1ccccc1Br (configuration not stated) | inactive | –
Cc1ccc(C)c(NC(=O)CN(C)C(=O)c2ccc3ncsc3c2)c1 | inactive | –
COC(=O)c1cc(Cl)c(NC(=O)c2ccco2)cc1OC | inactive | –
CC(C)(C)C(=O)COC(=O)c1cc(S(=O)(=O)N2CCCCC2)ccc1N1CCOCC1 | – | -0.482% [at 102 µM]
COc1cc(CN2CC(C)CC(C)C2)cc([N+](=O)[O-])c1O (configuration not stated) | inactive | –

Structure (SMILES) | Potency | activity, negative = inhibition
CN1CCN(c2ccccc2NC(=O)COc2ccc(C3CCCCC3)cc2)CC1 | 39.8 µM (active) | –
COc1ccc(CNC(=O)CNC(=O)c2sc3ccccc3c2Cl)cc1OC | inactive | –
CCc1cccc(C)c1Nc1c(-c2ccc(N(C)C)cc2)nc2ncccn12 | 8.91 µM (active) | –
COc1cccc2sc(N(CCCN(C)C)C(=O)C(c3ccccc3)c3ccccc3)nc12 | 6.31 µM (active) | –
Cc1ccc2cccc(NC(=O)c3cccc4ccccc34)c2n1 | inactive | –
COc1ccc(C(=O)COC(=O)CCCC(=O)Nc2cc(C(F)(F)F)ccc2Cl)cc1 | inactive | –
Oc1ccc(/C=N/N(Cc2ccccc2)c2ccccc2)cc1 | 39.8 µM (active) | –
Cc1ccc(Nc2nnc(-c3ccc(C)c(S(=O)(=O)N4CCCCC4)c3)c3ccccc23)cc1 | inactive | –
Cc1ccc(S(=O)(=O)CC(=O)Nc2nnc(C)s2)cc1 | inactive | –
CCN1CCC2(CC1)N=C(c1ccc(F)cc1)C(=S)N2C(=O)c1ccc(C)cc1 | 10 µM (active) | –
Cc1ccc(CCNC(=O)c2ccc3c(c2)nc2n3CCC(C)C2)cc1 (configuration not stated) | inactive | –
CCN(Cc1ccccc1)S(=O)(=O)c1cc2c3c(c1)CCN3C(=O)CC2 | inactive | –
O=C(Nc1ccc2nc(SCC(=O)N3CCCc4ccccc43)sc2c1)c1ccc(F)cc1 | inactive | –
O=C(CN1C(=O)c2cccc3cccc1c23)Nc1ccccc1 | inactive | –
COc1cc(OC)cc(C(=O)NNC(=O)CCOc2ccccc2OC)c1 | inactive | –
CCNC(=O)N1c2ccccc2Sc2ccccc21 | – | 34.9% [at 102 µM]
CCn1cc2nc(SCc3ccccc3Cl)n(CCc3ccccc3)c(=O)c2n1 | inactive | –
COc1ccc(-c2csc(NC3OC(=O)c4ccccc43)n2)cc1 (configuration not stated) | inactive | –
COc1cccc(NC(=O)CN(C)CC(=O)c2c(N)n(Cc3ccccc3)c(=O)n(C)c2=O)c1 | – | -2.39% [at 2.33 µM]
Cc1cc(C(F)(F)F)n2ncc(-c3ccccc3)c2n1 | inactive | –
CC(=O)N1CCc2c(sc(NC(=O)CCS(=O)(=O)c3ccccc3)c2C#N)C1 | inactive | –
CCN(CC)c1ccc2c(Nc3ccccc3)c(C=O)c(=O)oc2c1 | inactive | –
COc1ccccc1-n1c(SCC(=O)O)nc2sc3c(c2c1=O)CCC3 | – | 0.797% [at 102 µM]
CN(CC(=O)NNC(=O)CNC(=O)c1ccccc1Cl)S(=O)(=O)c1ccc(Cl)cc1 | – | 4.73% [at 0.501 µM]
CC1CCCCC1NC(=O)CSc1nnc(N)s1 (configuration not stated) | inactive | –

Structure (SMILES) | Potency | activity, negative = inhibition
Cc1cccc(C(=O)N2CCc3c([nH]c4ccccc34)C2CC(C)C)n1 (configuration not stated) | inactive | –
CCOc1ccc(NC(=O)CSc2c3c(nc4ccccc24)CCCC3)cc1 | inactive | –
COCCN1C(=O)N[C@@H](c2ccccc2)C(C(=O)OC)=C1C | – | -3.9% [at 102 µM]
CN1CCN(c2ccc(NC(=O)c3ccccc3)cc2)CC1 | inactive | –
Cc1cccc(-n2ncc(Cl)c(Cl)c2=O)c1 | inactive | –
NC(=O)c1cc(S(=O)(=O)NCCCc2ccco2)cs1 | inactive | –
O=C(C1CCN(Cc2ccc(Cl)cc2)CC1)N1CCN(Cc2ccc3c(c2)OCO3)CC1 | 8.91 µM (active) | –
Cc1cc(Cl)ccc1NC(=O)Cc1ccc(NC(=O)N2CCCCc3ccccc32)cc1 | inactive | –
CC1CN(c2cc(=O)n(Cc3ccc(F)cc3)c(=O)[nH]2)CC(C)O1 (configuration not stated) | inactive | –
Cc1noc(NS(=O)(=O)c2ccc(NC(=O)c3oc4ccc(F)cc4c3C)cc2)c1C | inactive | –
COc1ccc(CN2CCCCC2C)cc1OC (configuration not stated) | inactive | –
COc1ccc(-n2c(C)csc2=S)cc1 | inactive | –
O=C(NCc1ccccc1Cl)C1=Cc2cc(Br)ccc2OC1 | inactive | –
Oc1c(C(c2ccccn2)N2CCOCC2)ccc2cccnc12 (configuration not stated) | 8.91 µM (active) | –
CC(=O)N1CCN(c2ccccc2NC(=S)NC(=O)c2cc3ccccc3o2)CC1 | inactive | –
Cc1cccc(NC(=O)c2nc(S(=O)(=O)Cc3ccccc3)ncc2Cl)c1 | 39.8 µM (active) | –
CC1CCCN(CC(=O)Nc2cc(Cl)ccc2Oc2ccccc2)C1 (configuration not stated) | inactive | –
CCC1=Nc2cc(C(=O)NCCN3CCCC3)ccc2Sc2ccc(C)cc21 | inactive | –
CCO/C=C1\C(=O)N(c2ccc(OCC)cc2)C(=O)c2ccccc21 | 31.6 µM (active) | –
CCOC(=O)c1cc(-c2ccccc2)n(CCC(=O)Nc2ccccc2CC)c1C | inactive | –
CC(NC(=O)C1CCCN(S(=O)(=O)c2ccc(-n3cnnn3)cc2)C1)c1ccc(F)cc1 (configuration not stated) | inactive | –
COc1ccc(-n2c(C)nc3c(cnn3-c3ccc(F)cc3)c2=O)cc1 | inactive | –
